Common to all, as to details: mRNA level, 48 h; actives raise or lower the signal
Read-out in assay [1]: Fatty acid synthase (Homo sapiens) (UniProt P49327)
Nature of the assay: LTEA_HepaRG_FASN: Life Technologies and Expression Analysis (LTEA) Assay for Fatty Acid Synthase (FASN) using HepaRG (AID 2283448). In short, it runs like this:
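In human HepaRG cultures, 48 h chemical exposure (up to 100 uM, 0.5% DMSO) preceded TaqMan qRT-PCR of FASN.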

Read-out in assay [2]: Cyclin Dependent Kinase Inhibitor 1A (CDKN1A), CDKN1A (gene 1026)
Nature of the assay: LTEA_HepaRG_CDKN1A: Life Technologies and Expression Analysis (LTEA) Assay for Cyclin Dependent Kinase Inhibitor 1A (CDKN1A) using HepaRG (AID 2283450). Summed up: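 Cryopreserved HepaRG cells were plated and cultured 48 h, then switched to serum-free induction medium. Chemicals (eight half-log concentrations, top 100 uM, 0.5% DMSO) were applied for 48 h. Lysates underwent qRT-PCR for CDKN1A with housekeeping normalization.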

Read-out in assay [3]: Cyclin D1 (CCND1), CCND1 (gene 595)
As to the kind of experiment: LTEA_HepaRG_CCND1: Life Technologies and Expression Analysis (LTEA) Assay for Cyclin D1 (CCND1) using HepaRG (AID 2283451). In short, it runs like this:
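Human liver HepaRG line; 48 h dosing, 8 conc. ≤100 uM, 0.5% DMSO; TaqMan qRT-PCR mRNA, 3 housekeeping genes; bidirectional curve fit vs DMSO.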

Read-out in assay [4]: catalase (CAT), CAT (gene 847)
As to the kind of experiment: LTEA_HepaRG_CAT: Life Technologies and Expression Analysis (LTEA) Assay for catalase (CAT) using HepaRG (AID 2283452). In short, it runs like this:
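Expression of CAT was quantified by TaqMan qRT-PCR with ACTB/GAPDH/POLR2A normalization after 48 h chemical exposure of HepaRG. Eight-point half-log series, top 100 uM, in 0.5% DMSO; gain or loss fitted against vehicle.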

Read-out in assay [5]: flavin-containing dimethylaniline monooxygenases 3 (FMO3), FMO3 (gene 2328)
As to the kind of experiment: LTEA_HepaRG_FMO3: Life Technologies and Expression Analysis (LTEA) Assay for flavin-containing dimethylaniline monooxygenases 3 (FMO3) using HepaRG (AID 2283453). Summed up: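 Eight-point concentration-response in serum-free HepaRG cultures (top 100 uM, 0.5% DMSO, 48 h). Read-out: FMO3 mRNA level normalized to three endogenous control genes, fitted bidirectionally versus vehicle.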

Read-out in assay [6]: Cytochrome P450 (CYP1A1), CYP1A1 (gene 1543)
As to the kind of experiment: LTEA_HepaRG_CYP1A1: Life Technologies and Expression Analysis (LTEA) Assay for Cytochrome P450 (CYP1A1) using HepaRG (AID 2283454). In short, it runs like this: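 Induction of CYP1A1 mRNA in a human hepatic cell line was measured 48 h after dosing, with 1 mM phenobarbital as induction positive control and 0.5% DMSO vehicle as baseline for bidirectional curve fitting.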

Read-out in assay [7]: CFLAR gene, CFLAR (gene 8837)
As to the kind of experiment: LTEA_HepaRG_CFLAR: Life Technologies and Expression Analysis (LTEA) Assay for CFLAR gene using HepaRG (AID 2283455). Summed up:
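Transcript level by qRT-PCR (normalized to ACTB, GAPDH and POLR2A) after 48 h chemical exposure of HepaRG cells, top concentration 100 uM with half-log steps, 0.5% DMSO vehicle, duplicates; fitted bidirectionally against DMSO baseline.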

Read-out in assay [8]: Forkhead box O1 (FOXO1), FOXO1 (gene 2308)
As to the kind of experiment: LTEA_HepaRG_FOXO1: Life Technologies and Expression Analysis (LTEA) Assay for Forkhead box O1 (FOXO1) using HepaRG (AID 2283456). In short, it runs like this: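 FOXO1 transcript quantified by qRT-PCR after 48 h chemical exposure (top 100 uM, half-log steps, 0.5% DMSO) of HepaRG cells, housekeeping-normalized (ACTB/GAPDH/POLR2A). Changes fitted in both directions relative to vehicle.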

Read-out in assay [9]: growth arrest and DNA damage 45 (GADD45A), GADD45A (gene 1647)
Nature of the assay: LTEA_HepaRG_GADD45A: Life Technologies and Expression Analysis (LTEA) Assay for growth arrest and DNA damage 45 (GADD45A) using HepaRG (AID 2283458). Summed up: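 Eight-point concentration-response in HepaRG cells: 48 h chemical exposure, 0.5% DMSO vehicle, top dose 100 uM. Normalized qRT-PCR mRNA readout with bidirectional fitting relative to DMSO.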

Read-out in assay [10]: Forkhead box O3 (FOXO3), FOXO3 (gene 2309)
As to the kind of experiment: LTEA_HepaRG_FOXO3: Life Technologies and Expression Analysis (LTEA) Assay for Forkhead box O3 (FOXO3) using HepaRG (AID 2283459). Summed up: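 FOXO3 transcript measured by qRT-PCR (normalized to ACTB, GAPDH, POLR2A) after 48 h exposure of HepaRG cells in serum-free induction medium. Duplicates, eight half-log concentrations up to 100 uM, 0.5% DMSO; gain or loss fitted against DMSO.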

Read-out in assay [11]: ABC Transporter (ABCB1), ABCB1 (gene 5243)
Nature of the assay: LTEA_HepaRG_ABCB1: Life Technologies and Expression Analysis (LTEA) Assay for ABC Transporter (ABCB1) using HepaRG (AID 2283460). In short, it runs like this:
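ABCB1 transcript level measured by TaqMan qRT-PCR against three housekeeping genes after 48 h chemical exposure of differentiated HepaRG cells. Top concentration 100 uM, half-log steps, eight points, 0.5% DMSO vehicle; bidirectional fit relative to DMSO.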

Read-out in assay [12]: growth arrest and DNA damage 45 (GADD45B), GADD45B (gene 4616)
Nature of the assay: LTEA_HepaRG_GADD45B: Life Technologies and Expression Analysis (LTEA) Assay for growth arrest and DNA damage 45 (GADD45B) using HepaRG (AID 2283461). Summed up:
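Values are bidirectional concentration-response fits against 0.5% DMSO controls. Underlying data: qRT-PCR mRNA levels in human HepaRG liver cells treated 48 h in serum-free induction medium, eight concentrations topping at 100 uM.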

Read-out in assay [13]: ABC Transporter (ABCC3), ABCC3 (gene 8714)
Nature of the assay: LTEA_HepaRG_ABCC3: Life Technologies and Expression Analysis (LTEA) Assay for ABC Transporter (ABCC3) using HepaRG (AID 2283462). In short, it runs like this: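 Differentiated HepaRG liver cells receive test chemicals at eight concentrations (max 100 uM) for 48 h. Expression of ABCC3 is quantified by qRT-PCR against ACTB, GAPDH and POLR2A, and activity is fitted in both directions against the DMSO control.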

Read-out in assay [14]: ABC Transporter (ABCB11), ABCB11 (gene 8647)
As to the kind of experiment: LTEA_HepaRG_ABCB11: Life Technologies and Expression Analysis (LTEA) Assay for ABC Transporter (ABCB11) using HepaRG (AID 2283463). Summed up: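 ABCB11 transcript levels quantified by TaqMan qRT-PCR against three housekeeping genes after 48 h chemical exposure of HepaRG cultures. Concentrations up to 100 uM in half-log steps, 0.5% DMSO vehicle; both induction and suppression scored.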

Read-out in assay [15]: ABC Transporter (ABCC2), ABCC2 (gene 1244)
As to the kind of experiment: LTEA_HepaRG_ABCC2: Life Technologies and Expression Analysis (LTEA) Assay for ABC Transporter (ABCC2) using HepaRG (AID 2283464). In short, it runs like this: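 Gene expression of ABCC2 was determined by qRT-PCR in HepaRG cells exposed 48 h to chemicals (highest 100 uM, half-log dilutions). Activity was fitted in both directions relative to 0.5% DMSO vehicle.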

Read-out in assay [16]: Broad substrate specificity ATP-binding cassette transporter ABCG2 (Homo sapiens) (UniProt Q9UNQ0)
As to the kind of experiment: LTEA_HepaRG_ABCG2: Life Technologies and Expression Analysis (LTEA) Assay for ABC Transporter (ABCG2) using HepaRG (AID 2283465). Summed up: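 ABCG2 transcript was quantified by TaqMan qRT-PCR against three housekeeping genes in HepaRG cells. Cells were treated in duplicate for 48 h across an 8-point half-log series up to 100 uM, with 0.5% DMSO vehicle. Gain or loss versus DMSO was fit.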

Read-out in assay [17]: ATP-citrate lyase (ACLY), ACLY (gene 47)
Nature of the assay: LTEA_HepaRG_ACLY: Life Technologies and Expression Analysis (LTEA) Assay for ATP-citrate lyase (ACLY) using HepaRG (AID 2283466). In short, it runs like this:
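ACLY mRNA quantified by qRT-PCR on Fluidigm arrays against three housekeeping genes, after 48 h chemical treatment of HepaRG cells (top concentration 100 uM, half-log steps, 0.5% DMSO vehicle). Up- or down-regulation fitted relative to DMSO.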

Read-out in assay [18]: Peroxisomal acyl-coenzyme A oxidase 1 (ACOX1) gene, ACOX1 (gene 51)
As to the kind of experiment: LTEA_HepaRG_ACOX1: Life Technologies and Expression Analysis (LTEA) Assay for Peroxisomal acyl-coenzyme A oxidase 1 (ACOX1) gene using HepaRG (AID 2283467). Summed up: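 ACOX1 transcript levels were quantified by TaqMan qRT-PCR against three housekeeping genes after 48 h chemical exposure of differentiated human HepaRG cells. Exposure used eight half-log steps topping at 100 uM, 0.5% DMSO vehicle, in duplicate. Bidirectional curve fits were made relative to DMSO.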

This is an account of results in PubChem BioAssay (EPA / NIEHS).

Calls of active or inactive are those of the source. The calls were made as follows: active = hit-call score of the fitted dose curve at least 0.9, where 1 is the maximum; inactive = score below 0.9.

Usually AC50 stands for the concentration giving half of the maximal activity seen.

Fatty acid synthase (Homo sapiens), sequence (P49327 whole entry, looked up): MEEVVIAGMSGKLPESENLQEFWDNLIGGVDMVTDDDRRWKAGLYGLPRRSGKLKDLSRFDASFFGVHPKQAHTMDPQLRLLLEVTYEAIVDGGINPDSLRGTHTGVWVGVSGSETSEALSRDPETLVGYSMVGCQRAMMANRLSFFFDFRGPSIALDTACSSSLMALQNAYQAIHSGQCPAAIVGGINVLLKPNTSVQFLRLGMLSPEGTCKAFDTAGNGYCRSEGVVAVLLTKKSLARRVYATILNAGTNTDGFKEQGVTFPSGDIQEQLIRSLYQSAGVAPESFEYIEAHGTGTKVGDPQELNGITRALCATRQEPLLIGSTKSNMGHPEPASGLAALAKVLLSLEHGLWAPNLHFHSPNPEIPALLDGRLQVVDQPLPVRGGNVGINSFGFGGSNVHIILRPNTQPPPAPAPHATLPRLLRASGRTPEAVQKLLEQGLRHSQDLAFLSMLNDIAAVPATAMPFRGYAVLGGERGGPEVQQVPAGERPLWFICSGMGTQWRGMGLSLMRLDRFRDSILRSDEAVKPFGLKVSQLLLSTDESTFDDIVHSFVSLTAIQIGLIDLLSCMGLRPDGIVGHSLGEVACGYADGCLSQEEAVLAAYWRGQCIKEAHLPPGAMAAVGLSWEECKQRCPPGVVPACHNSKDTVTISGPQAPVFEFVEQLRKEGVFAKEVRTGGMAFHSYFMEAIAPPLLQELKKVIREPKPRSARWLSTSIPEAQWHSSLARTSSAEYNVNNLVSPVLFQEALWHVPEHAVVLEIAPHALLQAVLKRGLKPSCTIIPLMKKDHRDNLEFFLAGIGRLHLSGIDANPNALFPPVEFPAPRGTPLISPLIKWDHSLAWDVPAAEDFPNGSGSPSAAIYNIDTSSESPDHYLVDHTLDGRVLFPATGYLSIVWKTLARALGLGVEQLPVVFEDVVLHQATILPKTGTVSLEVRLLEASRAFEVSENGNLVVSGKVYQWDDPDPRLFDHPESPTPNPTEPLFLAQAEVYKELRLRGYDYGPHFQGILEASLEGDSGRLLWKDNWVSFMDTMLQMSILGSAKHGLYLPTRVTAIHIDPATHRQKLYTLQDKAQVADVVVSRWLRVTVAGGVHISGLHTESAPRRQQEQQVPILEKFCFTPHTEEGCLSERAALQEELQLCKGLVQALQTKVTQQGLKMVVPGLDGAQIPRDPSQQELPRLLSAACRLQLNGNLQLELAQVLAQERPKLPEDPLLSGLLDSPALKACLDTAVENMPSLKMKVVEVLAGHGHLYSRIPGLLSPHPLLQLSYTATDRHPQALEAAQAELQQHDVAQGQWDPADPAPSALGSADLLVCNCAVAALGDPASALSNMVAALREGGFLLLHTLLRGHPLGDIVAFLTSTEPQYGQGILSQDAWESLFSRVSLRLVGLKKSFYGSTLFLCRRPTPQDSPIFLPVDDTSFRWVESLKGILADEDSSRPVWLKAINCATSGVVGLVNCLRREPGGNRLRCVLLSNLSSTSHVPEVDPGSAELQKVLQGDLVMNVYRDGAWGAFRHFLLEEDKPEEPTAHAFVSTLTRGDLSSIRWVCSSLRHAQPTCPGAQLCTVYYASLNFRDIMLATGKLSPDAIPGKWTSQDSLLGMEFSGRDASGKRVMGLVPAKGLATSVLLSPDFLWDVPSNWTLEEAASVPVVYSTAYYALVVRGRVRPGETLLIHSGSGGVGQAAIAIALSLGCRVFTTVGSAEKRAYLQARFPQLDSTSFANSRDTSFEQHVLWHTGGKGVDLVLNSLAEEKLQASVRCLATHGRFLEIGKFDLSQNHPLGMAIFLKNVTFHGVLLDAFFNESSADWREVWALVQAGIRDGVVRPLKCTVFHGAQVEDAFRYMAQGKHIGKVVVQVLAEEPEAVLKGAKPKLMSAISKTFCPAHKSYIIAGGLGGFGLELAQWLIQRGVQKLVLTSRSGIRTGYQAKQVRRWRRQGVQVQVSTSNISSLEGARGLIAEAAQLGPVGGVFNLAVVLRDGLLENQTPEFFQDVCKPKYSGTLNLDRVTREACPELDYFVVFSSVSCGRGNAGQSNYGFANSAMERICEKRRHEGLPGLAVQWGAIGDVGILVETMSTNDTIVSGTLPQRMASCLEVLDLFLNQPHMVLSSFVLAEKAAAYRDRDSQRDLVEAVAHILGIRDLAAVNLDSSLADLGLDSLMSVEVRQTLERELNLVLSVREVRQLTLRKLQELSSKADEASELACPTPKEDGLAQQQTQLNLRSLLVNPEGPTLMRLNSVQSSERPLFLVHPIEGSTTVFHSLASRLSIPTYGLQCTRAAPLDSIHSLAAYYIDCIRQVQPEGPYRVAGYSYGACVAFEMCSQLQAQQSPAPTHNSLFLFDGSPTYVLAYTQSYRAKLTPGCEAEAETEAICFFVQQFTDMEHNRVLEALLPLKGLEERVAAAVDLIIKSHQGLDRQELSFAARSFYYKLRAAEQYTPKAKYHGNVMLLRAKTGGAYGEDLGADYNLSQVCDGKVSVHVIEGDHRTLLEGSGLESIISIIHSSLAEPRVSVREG
Broad substrate specificity ATP-binding cassette transporter ABCG2 (Homo sapiens), sequence (Q9UNQ0 whole entry, looked up): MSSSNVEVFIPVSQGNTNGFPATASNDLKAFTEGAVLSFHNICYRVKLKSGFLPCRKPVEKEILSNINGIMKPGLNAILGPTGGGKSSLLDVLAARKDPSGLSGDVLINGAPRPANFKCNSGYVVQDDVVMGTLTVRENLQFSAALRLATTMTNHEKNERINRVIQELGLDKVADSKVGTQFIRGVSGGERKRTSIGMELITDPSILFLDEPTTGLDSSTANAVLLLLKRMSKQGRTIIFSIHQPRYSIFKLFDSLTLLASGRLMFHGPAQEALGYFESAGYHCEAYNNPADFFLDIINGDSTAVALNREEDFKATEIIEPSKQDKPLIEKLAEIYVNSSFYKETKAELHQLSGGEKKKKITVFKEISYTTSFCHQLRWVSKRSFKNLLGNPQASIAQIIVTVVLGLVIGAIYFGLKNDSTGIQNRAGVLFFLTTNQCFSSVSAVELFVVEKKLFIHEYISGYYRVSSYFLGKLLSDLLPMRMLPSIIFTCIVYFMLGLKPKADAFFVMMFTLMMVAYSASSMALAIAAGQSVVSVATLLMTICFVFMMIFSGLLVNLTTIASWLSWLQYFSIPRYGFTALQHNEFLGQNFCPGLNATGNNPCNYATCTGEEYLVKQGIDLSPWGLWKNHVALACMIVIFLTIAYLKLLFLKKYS

Take `CNC(=O)Oc1cccc2c1OC(C)(C)O2`: the outcome in assay [1], in assay [2], in assay [3], in assay [4], in assay [5] and in assay [6] was inactive. Besides, the result in assay [7], in assay [8], in [9], in assay [10], in assay [11] and in [12] was inactive. Also, the result in [13], in assay [14], in assay [15], in [16], in [17] and in [18] was inactive.

Turning to `CNC(=O)ON=C(C)SC`, the call in assay [1], in assay [2], in assay [3], in [4], in assay [5] and in assay [6] was inactive. The compound was called inactive in [7], in assay [8], in [9], in assay [10], in [11] and in assay [12]. The result in assay [13], in assay [15], in assay [16], in assay [17] and in [18] was inactive. Also, the AC50 in [14] is 16.7 µM (active).

Take `COP(=O)(NC(C)=O)SC` (centres undefined): the compound was called inactive in assay [1], in [2], in [3], in assay [4], in [5] and in assay [6]. Also, the compound was classed as inactive in assay [7], in assay [8], in assay [9], in [10], in assay [11] and in assay [12]. Also, the result in assay [13], in assay [14], in assay [15], in [16], in [17] and in assay [18] was inactive.
